The values that follow come from the GenesisPotency data set.

Out of some 65,000 compounds screened, about 45 (0.07%) were called active. Calls come from the whole dose curve. Shown is part of a subset that was picked to be rich in actives.

This assay relates to T1, .
T1 sequence (whole entry): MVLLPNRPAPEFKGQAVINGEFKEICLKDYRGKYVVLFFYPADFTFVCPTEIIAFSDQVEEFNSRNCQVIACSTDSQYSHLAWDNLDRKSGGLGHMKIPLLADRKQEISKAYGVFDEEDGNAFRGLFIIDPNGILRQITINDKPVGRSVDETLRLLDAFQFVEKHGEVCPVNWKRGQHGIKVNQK
Kind of assay: Schistosoma Mansoni Peroxiredoxins (Prx2).
For `COC(=O)Cc1c(C)c2ccc(OC(=O)c3ccco3)cc2oc1=O`, the compound was classed as active. Then `CC(=O)Oc1cc(OC(C)=O)c2c(C)cc(=O)oc2c1`, with “active”; and `CCc1nc(OCCN(CC)CC)c2oc3ccccc3c2n1.Cl`, with “inactive”; and `CN(C)c1oc(-c2ccccc2Cl)nc1C#N`, with “active”.

As to `O=C(/N=C1\NC(=O)C(F)(C(F)(F)F)S1)NC1CCCCC1` (stereo not given), the compound was classed as active. Next, `COc1ccc(S(=O)(=O)N(Cc2cc3ccc(OC)cc3[nH]c2=O)CC2COCCO2)cc1` (stereo not given): “active”.

With `Cc1cc(C)c2cc(CN(CC3CCCO3)S(=O)(=O)c3ccc4c(c3)OCCO4)c(=O)[nH]c2c1` (stereo not given), the compound was called active.

With `O=C1c2ccccc2C(=O)N1CCCCn1c(=O)oc2ccccc21`, the compound was called inactive. `c1ccc(Cc2nn3c(C4COc5ccccc5O4)nnc3s2)cc1` (stereo not given): the result was inactive.

On to `CCC(=O)Oc1ccc2c(C)c(Cl)c(=O)oc2c1`, for which the result was active.
